Source: PubChem BioAssay
Pf growth 48h – P. falciparum growth inhibition at 48 hours (one generation); Potency, µM (highest dose often 28.7 µM), for the others: top-dose activity change, negative = inhibition, most hits filed as inhibitors; 5.9% of 310,000 active; P. falciparum luciferase growth in erythrocytes, 48 h; also: potency is read from the fitted curve at half-maximal effect
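Compounds are pin-transferred into medium, infected erythrocytes (2% hematocrit, 0.1% parasitemia final) are added, and plates sit one parasite generation at 37 C in 5% CO2. Detection reagent is then added and luminescence measured.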
Giardia FBPA inh – blocks Giardia fructose-bisphosphate aldolase activity. purified Giardia FBPA. Potency, µM (titrated, usually from 59.6 µM), for inactives: at the highest dose activity, negative = inhibition, most hits filed as inhibitors. 0.71% of 290,000 active. AID 2451; also: potency is read from the fitted curve at half-maximal effect; nearly all actives have a fitted effect of over 55% in size
Target sequence (A8B2U2 whole entry, looked up): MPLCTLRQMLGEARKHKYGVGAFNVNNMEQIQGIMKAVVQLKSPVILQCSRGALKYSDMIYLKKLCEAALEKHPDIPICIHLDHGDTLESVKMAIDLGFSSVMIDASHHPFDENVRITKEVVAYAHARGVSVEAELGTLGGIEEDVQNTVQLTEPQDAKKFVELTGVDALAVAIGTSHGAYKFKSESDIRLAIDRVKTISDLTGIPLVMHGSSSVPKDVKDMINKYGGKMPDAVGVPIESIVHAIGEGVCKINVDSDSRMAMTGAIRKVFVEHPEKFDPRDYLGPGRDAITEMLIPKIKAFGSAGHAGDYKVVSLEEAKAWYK
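40 nM FBPA preincubated 10 min at RT with compound (up to 57.5 uM final), then substrate plus GAPDH/TPI/NAD/arsenate coupling and diaphorase/resazurin added. Fluorescence read after 20 min at RT, 525/598 nm.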
HCMV inh – blocks human cytomegalovirus replication | activity change, negative = inhibition, % at 57.5 µM | HFF cells, HCMV-luciferase reporter, 72 h; active compounds read low | 4.5% of 410,000 active; in the data active = activity change below about -60%; inconclusive = no clear call, values can overlap the other calls; inactive = above about -39%
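Compounds were evaluated in HFFs infected with an HCMV luciferase reporter virus (MOI 1 PFU/cell). Luciferase in lysates collected 72 h post infection served as the replication measure.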
Sm TGR inh – inhibitors of Schistosoma mansoni thioredoxin glutathione reductase | Potency, µM (top dose mostly 114 µM), for inactives: top-dose activity change, negative = inhibition, most hits filed as inhibitors | purified TGR, DTNB reduction, TNB absorbance 405 nm | 3% of 360,000 active | AID 485364; also: potency is read from the fitted curve at half-maximal effect; nearly all actives have a fitted effect of over 60% in size
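TGR 20 nM + NADPH 100 uM (dispensed conc.), cpd preinc 15 min RT; start with NADPH (500 uM addition) then DTNB (15 mM addition). Kinetic TNB absorbance, 405 nm filter. Four-parameter Hill fit across titration.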
Pf growth 96h – P. falciparum growth inhibition at 96 hours. 6.9% of 320,000 active. P. falciparum luciferase reporter growth, 96 h. Potency, µM (series often up to 28.7 µM), for inactives: at the top dose activity change, negative = inhibition, usual class: inhibitors; also: potency is read from the fitted curve at half-maximal effect
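Parasite growth measured via integrated firefly luciferase reporter in P. falciparum. Infected erythrocytes at 2% hematocrit, 0.05% parasitemia final were treated 96 hours at 37 C under 5% CO2, and luminescence was read.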
* = called active by the depositor; [ ] = another dose, or the depositor's remark. Shown are actives, neighbours in structure and some others; about 14% of the full set was active somewhere. Unless noted, calls follow the shape of the dose curve; as a rule, active = well fitted curve in the direction sought with a large enough effect; inconclusive = small, poorly fitted or top-dose-only effect, or another doubt; inactive = no such curve, though single readings can be large; an effect the other way counts as inactive or inconclusive. % is scaled to controls: 0 for no effect and ±100 for the full control effect.

Screening CC(Sc1nc(NCc2ccccc2)nc(N(C)C)n1)C(=O)Nc1ccccc1 (centres undefined) returned Pf growth 48h inconclusive, Giardia FBPA inh 3%, HCMV inh -105*, Sm TGR inh 16% and Pf growth 96h 5.2µM*.
Screening CC1CCN(S(=O)(=O)c2ccc3c(c2)CCN3C(=O)Nc2ccc(Br)cc2F)CC1 returned HCMV inh 4 and Sm TGR inh 6%.
Cc1ccc(CNC(=O)CCS(=O)(=O)c2cc(Br)cc3c2N(C(=O)C2CC2)CC3)o1 was read as Pf growth 48h 2.6µM*, Giardia FBPA inh -9%, HCMV inh 30, Sm TGR inh 28µM* and Pf growth 96h 12µM*.
For COc1ccc(Oc2ncc3nc(-c4ccc(OC)cc4)c(=O)n(CCC#N)c3n2)cc1 the results were Giardia FBPA inh 0%.
`Cc1ccccc1NC(=O)/C(=C/c1ccco1)c1ccccc1` gave Giardia FBPA inh -8%, HCMV inh -104*, Sm TGR inh inconclusive and Pf growth 96h inconclusive.
For Cc1ccc(CC(=O)Nc2ccc(S(=O)(=O)Nc3ncccn3)cc2)cc1 the results were Pf growth 48h -6%, Giardia FBPA inh -20%, HCMV inh 28, Sm TGR inh 0% and Pf growth 96h -3%.
`CCC(C)[C@H]1CNC(=O)C(=O)N1CCc1cccc2ccccc12` (some centres undefined) gave HCMV inh 4.
Screening CS(=O)(=O)Nc1cccc(-c2ccc3ncnc(NC4CCNCC4)c3c2)c1 returned Giardia FBPA inh 3%.
Screening NC(=O)[C@@H]1CCCN1C(=O)[C@H](Cc1cnc[nH]1)NC(=O)[C@@H]1CCC(=O)N1 returned Pf growth 48h -23% and Pf growth 96h inconclusive.
Screening S=c1[nH]nc2ccccn12 returned HCMV inh -25.
`CCc1c(C#N)c(N)nc(SCC(=O)OCc2ccccc2)c1C#N` gave Pf growth 48h 9.3µM*, Giardia FBPA inh 3%, HCMV inh -2, Sm TGR inh 0% and Pf growth 96h inconclusive.
Screening CCOc1ccc(-c2nc(C#N)c(N3CCN(C)CC3)o2)cc1 returned Pf growth 48h inconclusive, Giardia FBPA inh 3%, HCMV inh -61* and Sm TGR inh 1%.
`CCN1C(=O)C(CC(=O)Nc2ccc(F)cc2)N(Cc2ccc3c(c2)OCO3)C1=S` (centres undefined) gave Pf growth 48h inconclusive, Giardia FBPA inh 4%, HCMV inh 7, Sm TGR inh -2% and Pf growth 96h inconclusive.
O=C(NCc1ccccc1)c1ccc(S(=O)(=O)C(F)F)cc1 was read as Giardia FBPA inh 1%, HCMV inh -31, Sm TGR inh -14% and Pf growth 96h 54%.
Screening O=C(NC1CCCCCC1)C(=S)NCCc1ccccc1 returned Pf growth 48h 25%, Giardia FBPA inh -15%, HCMV inh -1, Sm TGR inh 4% and Pf growth 96h 10µM*.
`N#Cc1nc(-c2ccc(OCc3ccc(Cl)cc3)cc2)oc1N1CCC(C(N)=O)CC1` gave Giardia FBPA inh 0%, HCMV inh -18, Sm TGR inh -24%[11.4 µM] and Pf growth 96h 0%.
For Cc1ccc(NC(=O)CSCC(=O)NCCc2ccccc2)cc1 the results were Pf growth 48h inconclusive, HCMV inh 1, Sm TGR inh -24% and Pf growth 96h 52%.
For O=C(NCc1ccccc1Cl)C(=O)NCC(c1cccs1)S(=O)(=O)c1ccccc1 (centres undefined) the results were HCMV inh 2 and Sm TGR inh -13%.
For Cc1ccc(S(=O)(=O)N(C)CCCC(=O)N2CCN(c3ccccn3)CC2)cc1 the results were Pf growth 48h 13µM*, Giardia FBPA inh 2%, HCMV inh inconclusive and Sm TGR inh -6%.
For Cc1ccc(C(=O)N/C(=C\c2cn(C)c3ccccc23)C(=O)NCCCN2CCOCC2)cc1 the results were Pf growth 48h inconclusive, HCMV inh -8, Sm TGR inh -12% and Pf growth 96h -9%.
Screening O=C(COC(=O)c1cccc(NS(=O)(=O)/C=C/c2ccccc2)c1)Nc1ccccc1OC(F)F returned Pf growth 48h 21%, Giardia FBPA inh -4%, HCMV inh -34, Sm TGR inh -6% and Pf growth 96h 15%.
For COc1ccc(/C=C/N(CCc2ccc(OC)c(OC)c2)C(C)=O)cc1 the results were Giardia FBPA inh -3%[12.9 µM].
`CSc1ccc(C2Nc3cccc4cccc(c34)N2)cc1` gave Pf growth 48h inconclusive, Giardia FBPA inh -15%, HCMV inh 102, Sm TGR inh 25µM* and Pf growth 96h inconclusive.
For O=C(O)/C=C\C(=O)Nc1ccccc1C#Cc1ccccc1 the results were Pf growth 48h 127%, Giardia FBPA inh 2%, HCMV inh -13, Sm TGR inh 40µM* and Pf growth 96h 89%.
`N#CC1(NC(=O)COC(=O)C2CCN(S(=O)(=O)c3ccc4c(c3)OCCO4)CC2)CCCCC1` gave HCMV inh 2.
For CCCCCc1ccc(OCCCC[n+]2ccccc2)c(CCCCC)c1 the results were Pf growth 48h 0.93µM*, Giardia FBPA inh 1%, Sm TGR inh 2% and Pf growth 96h -2%.
`N#CCCn1cc(C=C(C#N)C#N)c(-c2ccc(-c3ccccc3)cc2)n1` gave Pf growth 48h 26%, Giardia FBPA inh -11%, HCMV inh 19, Sm TGR inh 5µM* and Pf growth 96h -30%.
O=C(Nc1ccc(Oc2cccnc2)cc1)C1CCN(Cc2ccccc2F)CC1 was read as Pf growth 48h inconclusive, Giardia FBPA inh 14%, HCMV inh -31, Sm TGR inh -26% and Pf growth 96h 5.9µM*.
Screening O=C(NC(=S)Nc1ccccc1)c1cccs1 returned Pf growth 48h 7%, Giardia FBPA inh inconclusive, HCMV inh -2, Sm TGR inh 7.9µM* and Pf growth 96h -4%.
Screening Cc1ccc(-c2nc3ccccc3n2C)o1 returned Giardia FBPA inh -5%, HCMV inh 59, Sm TGR inh 16µM* and Pf growth 96h 11%.
`O=C(Nc1cccc(Br)c1)Nc1nc2c(s1)CCCCCC2` gave HCMV inh -86* and Sm TGR inh 10%.
For O=Cc1cn(-c2ccc(F)cc2)c2ccccc12 the results were Pf growth 48h 7%, Giardia FBPA inh -8%, HCMV inh -23, Sm TGR inh -6% and Pf growth 96h -17%.
For CN(Cc1ccccc1)C(=O)c1ccc(NC(=O)Cc2cccc(NC(=O)C3CCN(C(=O)C4CCCC4)CC3)c2)cc1 the results were Pf growth 48h inconclusive, HCMV inh -4, Sm TGR inh 5% and Pf growth 96h 5.9µM*.
Screening O=C(NCCN1CCOCC1)/C(=C/c1ccc(Cl)cc1)NC(=O)c1ccccc1 returned Pf growth 48h 36%, HCMV inh -28, Sm TGR inh -1% and Pf growth 96h 18%.
Screening CCc1cccc(CC)c1NC(=O)c1cccc(S(=O)(=O)N2CCN(C)CC2)c1 returned Pf growth 48h 3%, Sm TGR inh 1% and Pf growth 96h -22%.
